From ChEMBL document CHEMBL3988442, “University of Dundee, Small-Polar-MMV Screening Library” (2021)
For some assays here: Results with a measured potency or affinity are listed apart.

Tests used:
Design in all cases: scale not given: direction of the effect not stated beside the values
[1] = target: Protein translocase subunit SecA (Escherichia coli (strain K12)) (UniProt P10408); assay: Assay to Identify E. coli SecA ATPase Inhibitors; assay type: functional; details: 30 µM
[2] = target: T1, Ubiquitin-activating enzyme e1, putative (Leishmania donovani (strain BPK282A1)) (UniProt E9BSI1); assay: Leishmania donovani Ubiquitin Activating Enzyme (LdE1); assay type: functional; details: 30 µM
T1 sequence (whole entry): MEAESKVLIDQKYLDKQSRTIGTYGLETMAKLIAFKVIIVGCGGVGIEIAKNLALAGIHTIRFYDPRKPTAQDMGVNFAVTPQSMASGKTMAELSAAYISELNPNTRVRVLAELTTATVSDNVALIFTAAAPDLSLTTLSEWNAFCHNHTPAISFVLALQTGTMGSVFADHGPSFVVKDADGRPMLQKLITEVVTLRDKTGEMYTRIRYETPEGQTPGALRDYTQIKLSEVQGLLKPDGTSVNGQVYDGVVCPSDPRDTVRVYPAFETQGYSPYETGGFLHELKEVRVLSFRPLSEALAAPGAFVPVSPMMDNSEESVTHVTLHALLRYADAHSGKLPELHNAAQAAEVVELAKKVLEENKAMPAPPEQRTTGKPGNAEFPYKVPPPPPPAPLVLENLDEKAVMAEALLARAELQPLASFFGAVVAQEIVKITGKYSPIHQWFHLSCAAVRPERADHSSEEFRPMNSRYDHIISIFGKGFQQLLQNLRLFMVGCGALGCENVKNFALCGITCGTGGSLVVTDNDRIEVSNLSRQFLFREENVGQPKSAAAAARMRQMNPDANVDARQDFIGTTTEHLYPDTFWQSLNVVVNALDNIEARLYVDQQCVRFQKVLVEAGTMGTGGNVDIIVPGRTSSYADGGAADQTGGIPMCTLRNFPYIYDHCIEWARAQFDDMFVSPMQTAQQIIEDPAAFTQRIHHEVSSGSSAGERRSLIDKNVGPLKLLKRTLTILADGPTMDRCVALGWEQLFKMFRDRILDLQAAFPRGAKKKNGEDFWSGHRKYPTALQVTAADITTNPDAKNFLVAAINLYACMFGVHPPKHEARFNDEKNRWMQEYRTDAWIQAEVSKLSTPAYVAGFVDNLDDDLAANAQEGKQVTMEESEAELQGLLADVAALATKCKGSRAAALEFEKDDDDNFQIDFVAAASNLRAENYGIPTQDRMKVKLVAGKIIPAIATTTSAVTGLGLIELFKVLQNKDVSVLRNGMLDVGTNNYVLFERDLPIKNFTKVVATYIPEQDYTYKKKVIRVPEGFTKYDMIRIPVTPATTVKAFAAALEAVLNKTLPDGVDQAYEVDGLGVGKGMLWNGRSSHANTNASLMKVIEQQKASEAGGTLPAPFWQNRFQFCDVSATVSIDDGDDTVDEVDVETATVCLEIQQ

[3] = target: Sialic acid-binding Ig-like lectin 9 (Homo sapiens) (UniProt Q9Y336); assay: Hs-Siglec9 ALPHAscreen SOP 20170721; details: 10 µM
Chain of Sialic acid-binding Ig-like lectin 9 (Homo sapiens) (Q9Y336 whole entry): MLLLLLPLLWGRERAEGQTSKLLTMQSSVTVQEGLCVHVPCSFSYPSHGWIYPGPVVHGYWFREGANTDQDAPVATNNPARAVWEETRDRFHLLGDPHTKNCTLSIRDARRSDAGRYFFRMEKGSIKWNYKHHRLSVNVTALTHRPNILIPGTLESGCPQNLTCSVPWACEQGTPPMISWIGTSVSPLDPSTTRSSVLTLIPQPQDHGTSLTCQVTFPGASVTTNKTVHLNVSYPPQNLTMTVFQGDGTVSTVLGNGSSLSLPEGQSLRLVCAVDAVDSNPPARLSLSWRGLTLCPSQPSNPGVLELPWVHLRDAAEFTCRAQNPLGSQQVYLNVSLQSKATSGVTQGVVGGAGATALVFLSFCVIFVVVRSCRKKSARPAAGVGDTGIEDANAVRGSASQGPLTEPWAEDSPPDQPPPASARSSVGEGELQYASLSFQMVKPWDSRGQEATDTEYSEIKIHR

[4] = tested on: Trypanosoma cruzi; assay: Trypanosoma cruzi phosphomannomutase and mannose-1-phosphate guanylyltransferase assay; assay type: functional; details: 10 µM
[5] = target: T2, Arginase-2, mitochondrial (Homo sapiens) (UniProt P78540); assay: in vitro enzyme assay to detect the production of urea directly proportional to the activity of Arginase II; assay type: functional; details: 33.3 µM; also: in the data most compounds retested in dose-response had high values
T2 sequence (whole entry): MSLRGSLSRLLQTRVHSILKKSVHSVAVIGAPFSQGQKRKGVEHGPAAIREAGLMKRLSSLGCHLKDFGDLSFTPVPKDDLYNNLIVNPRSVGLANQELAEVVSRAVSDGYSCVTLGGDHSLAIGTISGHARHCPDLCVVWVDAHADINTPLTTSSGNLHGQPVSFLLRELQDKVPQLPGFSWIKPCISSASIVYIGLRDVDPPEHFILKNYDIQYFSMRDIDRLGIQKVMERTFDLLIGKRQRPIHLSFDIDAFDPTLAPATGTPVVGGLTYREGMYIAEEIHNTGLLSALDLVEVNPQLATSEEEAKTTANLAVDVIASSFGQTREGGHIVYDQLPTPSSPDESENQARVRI

[6] = target: T3, Proteasome subunit beta (Trypanosoma cruzi) (UniProt O96673); assay: Trypanosoma cruzi proteasome chymotrypsin-like activity (TcProtChymo) assay.; also: in the data most compounds retested in dose-response had high values; assay type: functional; details: 9.37 µM
T3 sequence (whole entry): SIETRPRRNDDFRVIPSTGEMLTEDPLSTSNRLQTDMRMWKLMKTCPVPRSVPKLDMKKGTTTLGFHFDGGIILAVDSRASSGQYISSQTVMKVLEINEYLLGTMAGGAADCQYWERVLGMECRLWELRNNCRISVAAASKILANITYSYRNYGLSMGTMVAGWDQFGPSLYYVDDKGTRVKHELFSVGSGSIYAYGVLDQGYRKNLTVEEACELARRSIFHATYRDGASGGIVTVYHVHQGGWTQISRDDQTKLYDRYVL

[7] = organism: Homo sapiens; assay: To identify inhibition of the IFN signalling (Jak-Stat) pathway via expression of an eGFP reporter gene under the control of an IFN-stimulated response element (ISRE) containing MxA promoter.; assay type: functional; details: 30 µM
[8] = target: T4, Tyrosyl-tRNA synthetase, putative (Trypanosoma cruzi (strain CL Brener)) (UniProt Q4DSP6); assay: Trypanosoma cruzi tyrosyl tRNA synthetase (TcYRS) _High Tyrosine SOP; assay type: functional; details: 30 µM; also: in the data most compounds retested in dose-response had high values
T4 sequence (whole entry): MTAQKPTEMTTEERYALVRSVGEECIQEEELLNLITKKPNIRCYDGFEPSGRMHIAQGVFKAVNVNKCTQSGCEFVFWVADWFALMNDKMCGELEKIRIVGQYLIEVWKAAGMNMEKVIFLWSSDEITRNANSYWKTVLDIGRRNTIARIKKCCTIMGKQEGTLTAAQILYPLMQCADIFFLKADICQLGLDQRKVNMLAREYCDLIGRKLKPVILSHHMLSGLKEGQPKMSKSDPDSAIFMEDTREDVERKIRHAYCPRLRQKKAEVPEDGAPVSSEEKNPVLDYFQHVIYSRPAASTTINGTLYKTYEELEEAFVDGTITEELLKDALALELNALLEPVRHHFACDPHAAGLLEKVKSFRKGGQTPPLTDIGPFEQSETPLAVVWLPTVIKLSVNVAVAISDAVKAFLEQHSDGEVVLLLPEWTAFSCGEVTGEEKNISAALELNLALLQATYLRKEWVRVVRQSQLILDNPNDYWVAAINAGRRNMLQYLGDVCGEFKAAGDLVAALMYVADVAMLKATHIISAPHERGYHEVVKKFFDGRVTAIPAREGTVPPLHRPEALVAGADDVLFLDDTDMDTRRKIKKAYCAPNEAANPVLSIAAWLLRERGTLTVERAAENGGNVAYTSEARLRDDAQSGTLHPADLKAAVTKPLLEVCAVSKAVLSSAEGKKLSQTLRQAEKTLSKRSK

[9] = target: T4, Tyrosyl-tRNA synthetase, putative (Trypanosoma cruzi (strain CL Brener)); assay: Trypanosoma cruzi tyrosyl tRNA synthetase (TcYRS) SOP; assay type: functional; details: 30 µM
[10] = target: Chromo domain-containing protein 1 (Saccharomyces cerevisiae (strain ATCC 204508 / S288c) (Baker's yeast)) (UniProt P32657); assay: ScCHD-1 Enzyme Inhibition Assay; assay type: functional; details: 30 µM; also: in the data most compounds retested in dose-response had high values
Chain of Chromo domain-containing protein 1 (Saccharomyces cerevisiae (strain ATCC 204508 / S288c) (Baker's yeast)) (P32657 whole entry, the tested form may be a part): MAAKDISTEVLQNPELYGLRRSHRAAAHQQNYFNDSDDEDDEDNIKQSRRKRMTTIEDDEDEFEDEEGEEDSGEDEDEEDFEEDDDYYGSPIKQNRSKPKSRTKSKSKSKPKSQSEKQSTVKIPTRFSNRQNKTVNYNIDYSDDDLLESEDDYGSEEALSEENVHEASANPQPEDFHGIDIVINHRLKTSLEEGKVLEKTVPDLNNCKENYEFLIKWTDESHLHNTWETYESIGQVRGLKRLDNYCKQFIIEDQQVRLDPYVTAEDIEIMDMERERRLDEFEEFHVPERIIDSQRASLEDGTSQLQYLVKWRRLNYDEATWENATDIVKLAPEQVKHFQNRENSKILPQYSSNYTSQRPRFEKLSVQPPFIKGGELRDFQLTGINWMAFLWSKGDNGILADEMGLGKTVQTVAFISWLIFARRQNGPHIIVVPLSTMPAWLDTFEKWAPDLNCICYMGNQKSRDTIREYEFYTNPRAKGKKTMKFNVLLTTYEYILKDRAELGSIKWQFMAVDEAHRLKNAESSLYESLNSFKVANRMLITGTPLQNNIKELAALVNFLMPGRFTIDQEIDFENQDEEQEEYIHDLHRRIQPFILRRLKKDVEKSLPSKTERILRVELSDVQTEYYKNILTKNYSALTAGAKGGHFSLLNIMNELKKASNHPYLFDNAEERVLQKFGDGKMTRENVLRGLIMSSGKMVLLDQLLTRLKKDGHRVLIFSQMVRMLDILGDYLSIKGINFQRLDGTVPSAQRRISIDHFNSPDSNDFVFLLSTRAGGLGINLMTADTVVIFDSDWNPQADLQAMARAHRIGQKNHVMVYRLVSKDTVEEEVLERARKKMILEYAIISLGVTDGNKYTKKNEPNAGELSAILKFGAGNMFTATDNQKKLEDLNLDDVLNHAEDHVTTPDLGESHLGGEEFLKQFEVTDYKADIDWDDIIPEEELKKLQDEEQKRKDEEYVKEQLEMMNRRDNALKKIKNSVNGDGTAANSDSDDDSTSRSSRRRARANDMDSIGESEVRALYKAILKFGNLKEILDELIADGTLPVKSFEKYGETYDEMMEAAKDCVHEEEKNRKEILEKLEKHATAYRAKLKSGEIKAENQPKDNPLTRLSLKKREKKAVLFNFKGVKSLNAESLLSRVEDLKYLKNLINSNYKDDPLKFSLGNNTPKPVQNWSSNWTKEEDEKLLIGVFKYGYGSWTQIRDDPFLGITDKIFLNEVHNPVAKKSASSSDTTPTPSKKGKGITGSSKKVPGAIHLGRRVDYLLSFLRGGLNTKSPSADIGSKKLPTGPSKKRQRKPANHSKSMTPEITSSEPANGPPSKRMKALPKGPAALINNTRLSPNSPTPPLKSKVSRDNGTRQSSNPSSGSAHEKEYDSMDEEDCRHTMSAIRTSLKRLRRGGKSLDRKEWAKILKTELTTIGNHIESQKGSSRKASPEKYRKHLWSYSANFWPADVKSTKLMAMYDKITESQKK

Chain of Protein translocase subunit SecA (Escherichia coli (strain K12)) (P10408 whole entry): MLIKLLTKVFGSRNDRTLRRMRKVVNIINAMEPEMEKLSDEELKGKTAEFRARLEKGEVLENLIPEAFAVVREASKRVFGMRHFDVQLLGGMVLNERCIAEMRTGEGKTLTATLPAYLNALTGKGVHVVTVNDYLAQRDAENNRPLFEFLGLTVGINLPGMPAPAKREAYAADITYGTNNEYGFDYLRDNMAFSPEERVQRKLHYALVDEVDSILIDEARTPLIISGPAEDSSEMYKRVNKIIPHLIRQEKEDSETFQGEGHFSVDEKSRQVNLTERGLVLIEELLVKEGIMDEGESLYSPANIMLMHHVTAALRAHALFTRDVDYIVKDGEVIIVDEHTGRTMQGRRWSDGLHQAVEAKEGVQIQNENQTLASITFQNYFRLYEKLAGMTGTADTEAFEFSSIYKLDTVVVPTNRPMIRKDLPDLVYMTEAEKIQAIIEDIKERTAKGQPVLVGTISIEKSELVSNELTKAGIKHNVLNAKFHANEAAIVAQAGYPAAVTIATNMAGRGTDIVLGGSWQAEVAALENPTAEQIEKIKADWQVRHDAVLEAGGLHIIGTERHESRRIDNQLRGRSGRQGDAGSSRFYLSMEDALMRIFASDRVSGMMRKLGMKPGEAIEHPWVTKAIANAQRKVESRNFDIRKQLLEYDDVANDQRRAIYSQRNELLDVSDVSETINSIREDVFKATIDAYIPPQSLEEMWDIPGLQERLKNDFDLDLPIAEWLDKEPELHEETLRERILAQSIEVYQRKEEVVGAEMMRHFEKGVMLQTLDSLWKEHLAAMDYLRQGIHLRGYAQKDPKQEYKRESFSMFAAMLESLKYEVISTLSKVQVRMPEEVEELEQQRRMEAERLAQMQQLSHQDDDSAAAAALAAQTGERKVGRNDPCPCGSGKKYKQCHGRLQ

| SMILES | Percent Effect [1] [%] | Percent Effect [2] [%] | Percent Effect [3] [%] | Percent Effect [4] [%] | Percent Effect [5] [%] | Percent Effect [6] [%] | Percent Effect [7] [%] | Percent Effect [8] [%] | Percent Effect [9] [%] | Percent Effect [10] [%] |
| --- | --- | --- | --- | --- | --- | --- | --- | --- | --- | --- |
| Cc1nc(C2CCCN2Cc2ncc(C(C)C)o2)no1 (stereo not given) | -0.503 | 2.67 | -1.37 | -0.803 | -0.444 | 1.44 | 13.4 | -1.58 | -5.13 | -7.52 |
| Cc1ccc(OC2(C(=O)O)CCN(C(=O)c3ccc(F)cc3)CC2)cn1 | -6.12 | -2.7 | 27.8 | 9.41 | -1.05 | 1.88 | -18.1 | 2.66 | 7.32 | -1.29 |
| O=C(NCC1COCc2c(-c3cccnc3)nnn2C1)c1cccs1 (stereo not given) | -1.54 | 9.09 | -6.14 | -8.28 | -12.2 | 13 | 4.75 | 10 | 10.3 | -4.23 |
| CC(C)CNC(=O)c1ccc2nnc(C3CCN(S(C)(=O)=O)C3)n2c1 (stereo not given) | -3.3 | -3.9 | 1.06 | -1.27 | 0 | 3.44 | -2.55 | -0.526 | 2.56 | -1.85 |
| O=C(NCCOc1ccc2c(c1)OCO2)N1CCC1 | -4.13 | 20.8 | 6.65 | -3.36 | 5.94 | 19.1 | -11.1 | 4.9 | 16.5 | -4.94 |
| COCCOc1cccc(C(=O)N2CCCC(n3ccnc3C)C2)c1 (stereo not given) | -2.56 | 13 | 8.18 | 4.85 | -2.25 | 0.877 | 1.8 | 0 | 18.8 | -12.3 |
| C[C@@H]1C(=O)NC[C@H]2CN(CCc3ccccc3)C[C@H]21 | -0.103 | 16.9 | 0.474 | 1.5 | 2.74 | 11.4 | 2.51 | 11.6 | 20 | -8.42 |
| CN(C)CCN1CCC2(CCN(C(=O)c3ccc(F)cc3)CC2)C1=O | -1.6 | 14.3 | -0.427 | -5.44 | 2.28 | 16.7 | 12.2 | 10.6 | 12.5 | -6.97 |
| Cc1nsc(NC(=O)N2CCN(Cc3ccc(F)cc3)C(=O)C2)n1 | -3.7 | -10.8 | -0.0827 | -0.291 | 3.85 | 4.45 | 5.1 | 2.66 | 2.44 | 3.97 |
| O=C(NCCn1ccnc1)N1CCCC1c1ccsc1 (stereo not given) | -1.45 | 10.3 | -12.8 | 8.73 | 1.64 | 17.7 | -7.37 | 6.22 | 20.5 | -4.56 |
| COCCC(=O)N1CCn2c(COCC3CC3)cnc2C1C (stereo not given) | -9.04 | 1.3 | 6.82 | -3.6 | -3.24 | 4.33 | -4.92 | 0.526 | 5.13 | -2.88 |
